Several values for one entry are separate records, joined by “and”; a condition that tells them apart may be missing. Equal entries are not always repeated. Results filed as inconclusive are left out. A number with no mark means an inactive call. Activity calls are given as the source filed them. Calls come from the whole dose curve; as a rule, active = well fitted curve in the direction sought with a large enough effect; inconclusive = small, poorly fitted or top-dose-only effect, or another doubt; inactive = no such curve, though single readings can be large; an effect the other way counts as inactive or inconclusive.

Assay [1] has as its target Cytochrome P450 3A7 (Homo sapiens) (UniProt P24462). Description: Cytochrome P450 family 3 subfamily A member 7 (CYP3A7) small molecule antagonists: luciferase biochemical qHTS assay (AID 1963596). Note: nearly all actives have a fitted effect of over 40% in size. Note: potency is the fitted concentration of half-maximal effect. The method, boiled down:
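Compounds were screened in qHTS format for interference with CYP3A7 turnover of a proluciferin substrate. Reactions ran 1 h at room temperature after NADPH regeneration solution was added, then luciferin product was detected by luminescence.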
In general terms: In qHTS, concentration-response curves come from the screen itself.

Assay [2] is described as follows: Cellular viability qHTS for adrenocortical cancer (ACC) cell line SW-13 (AID 1963989).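 For activity (max response): cells grown in serum-free medium with ITS supplement; % is set by controls: 0 for no effect and ±100 for the full control effect.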 Note: nearly all actives have a fitted effect of over 65% in size. Note: potency is the fitted concentration of half-maximal effect. Conditions: SW-13 ACC cells viability, CellTiter-Glo, 48 h; activity (max response): hits give low values. The method, boiled down: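 Viability was read as CellTiter-Glo luminescence after 48 h compound treatment (up to 46 uM final) of SW-13 cells grown serum-free; titration curves were fit with a four-parameter logistic model to give IC50 and efficacy.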

A short description of assay [3]: Cellular viability qHTS for adrenocortical cancer (ACC) cell line NCI-H295R (AID 1963990). Note: nearly all actives have a fitted effect of over 60% in size. Note: potency is the fitted concentration of half-maximal effect. The method, boiled down: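 CellTiter-Glo ATP luminescence, read 48 h after compound addition, measured viability of NCI-H295R adrenocortical cells grown serum-free with ITS. Final concentrations spanned up to 46 uM. Data normalized to DMSO and doxorubicin, fitted for IC50 and maximal response.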

Assay [4] in a line: Quantitative highthroughput screen to assess conditional lethalithy of P12 Ichikawa cells grown in RPMI1640 with dialyzed fetal bovine serum (RPMI+ds) (AID 1963880).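 For viability: 100% = DMSO wells and 0% = empty wells on each plate.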 Note: nearly all actives have a fitted effect of over 35% in size. Note: potency is the fitted concentration of half-maximal effect. As to conditions: Potency: P12-Ichikawa viability. The method in brief:
(§1)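 Each medium arm—HPLM with 10% dialyzed FBS, or RPMI1640 with 5 mM glucose and 10% untreated or dialyzed FBS—was screened against an 11-point, 3-fold compound titration for 48 h at 37 °C, with CellTiter-Glo luminescence as endpoint.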

Assay [5] in a line: Quantitative highthroughput screen to assess conditional lethalithy of P12 Ichikawa cells grown in RPMI1640 with untreated serum (RPMI+s) (AID 1963881).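 For viability: series mostly up to about 46 µM; 100% = DMSO wells and 0% = empty wells without cells.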 Note: nearly all actives have a fitted effect of over 35% in size. Note: potency is the fitted concentration of half-maximal effect. As to conditions: Potency: viability. The method, boiled down:
as §1

Assay [6] is described as follows: Quantitative highthroughput screen to assess conditional lethalithy of NOMO1 cells grown in RPMI1640 with untreated serum (RPMI+s) (AID 1963876).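 Note: 100% = DMSO wells and 0% = empty wells without cells; nearly all actives have a fitted effect of over 35% in size.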 The method, boiled down: as §1
The nature of assay [7]: Quantitative highthroughput screen to assess conditional lethalithy of NOMO1 cells grown in RPMI1640 with dialyzed fetal bovine serum (RPMI+ds) (AID 1963877).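 Note: series mostly up to about 46 µM; 100% = DMSO control wells and 0% = empty wells; nearly all actives have a fitted effect of over 30% in size.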 The method in brief: as §1
Assay [8] in a line: Quantitative highthroughput screen to assess conditional lethalithy of P12 Ichikawa cells grown in Human Plasma-Like Medium with dialyzed fetal bovine serum (HPLM+ds) (AID 1963879). Note: series mostly up to about 46 µM; nearly all actives have a fitted effect of over 35% in size. As to conditions: Potency: viability. The method, boiled down: as §1
Assay [9] is described as follows: Quantitative highthroughput screen to assess conditional lethalithy of SEM cells grown in Human Plasma-Like Medium with dialyzed fetal bovine serum (HPLM+ds) (AID 1963882). The method, boiled down:
as §1

Assay [10] is described as follows: Quantitative highthroughput screen to assess conditional lethalithy of SEM cells grown in RPMI1640 with unreated serum (RPMI+s) (AID 1963883).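 For viability: 100% = DMSO wells and 0% = empty wells without cells.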 Note: nearly all actives have a fitted effect of over 35% in size. Note: potency is the fitted concentration of half-maximal effect. The method, boiled down:
as §1

The nature of assay [11]: Quantitative highthroughput screen to assess conditional lethalithy of SEM cells grown in RPMI1640 with dialyzed fetal bovine serum (RPMI+ds) (AID 1963884).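 For viability: series mostly up to about 46 µM; 100% = DMSO control wells and 0% = empty wells without cells.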 Note: nearly all actives have a fitted effect of over 35% in size. Note: potency is the fitted concentration of half-maximal effect. The method, boiled down:
as §1

A short description of assay [12]: Quantitative highthroughput screen to assess conditional lethalithy of NOMO1 cells grown in Human Plasma-Like Medium with dialyzed fetal bovine serum (HPLM+ds) (AID 1963878). The method, boiled down:
as §1

Chain of Cytochrome P450 3A7 (Homo sapiens) (P24462 whole entry, looked up): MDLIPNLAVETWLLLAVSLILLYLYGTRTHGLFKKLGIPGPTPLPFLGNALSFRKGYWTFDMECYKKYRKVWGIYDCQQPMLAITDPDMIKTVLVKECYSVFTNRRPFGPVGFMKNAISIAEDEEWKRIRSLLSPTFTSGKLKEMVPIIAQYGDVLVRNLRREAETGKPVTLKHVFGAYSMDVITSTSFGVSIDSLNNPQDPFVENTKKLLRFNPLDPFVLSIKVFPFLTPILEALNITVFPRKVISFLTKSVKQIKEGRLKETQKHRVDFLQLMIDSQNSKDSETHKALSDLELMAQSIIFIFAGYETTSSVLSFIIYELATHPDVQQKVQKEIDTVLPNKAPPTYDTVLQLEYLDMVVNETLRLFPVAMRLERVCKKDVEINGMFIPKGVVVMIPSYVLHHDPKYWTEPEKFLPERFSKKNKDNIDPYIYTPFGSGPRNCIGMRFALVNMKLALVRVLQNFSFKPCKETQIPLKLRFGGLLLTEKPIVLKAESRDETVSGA

Take `CN1C[C@@H]2C[C@H]1CN2c1cc2c(cc1F)c(=O)c(C(=O)O)cn2C1CC1`: the Potency result in assay [1] and in [3] was “inactive” in each case. The activity (max response) in assay [2] was -2.55%.
Regarding `C[C@@H]1C[C@H]2[C@@H]3CCC4=CC(=O)C=C[C@]4(C)[C@@]3(F)[C@@H](O)C[C@]2(C)[C@@]1(O)C(=O)COC(=O)c1ccncc1`, the Potency in assay [1] is 8.71 µM (active). The activity (max response) in assay [2] was -0.514%.
For `Fc1ccc(C(c2ccc(F)cc2)N2CCNCC2)cc1`, the Potency result in assay [1] and in [3] was “inactive” each time. In addition, the activity (max response) in assay [2] was 4.07%.
With `COc1c(N2C[C@@H]3CCCN[C@@H]3C2)c(F)cc2c(=O)c(C(=O)O)cn(C3CC3)c12`, the Potency result in [1] was “inactive”. The activity (max response) in [2] is -4.75%.
For the molecule `COc1ccc(Nc2cc(-c3cnc(N)nc3)nc(N3CCOCC3)n2)cn1`, in [1], the Potency result is “inactive”. In addition, the Potency is 2.64 µM (active) in assay [4], 2.35 µM (active) in [5] and 2.24 µM (active) in assay [3].
As to `COc1ccc(-c2cc(C(F)F)nn2-c2ccc(S(N)(=O)=O)cc2)cc1F`, the Potency result in assay [1] and in assay [3] was “inactive” in each case. The activity (max response) in assay [2] is -7.1%.
As to `NNc1nncc2ccccc12`, the Potency entry in assay [1], in [6], in [7], in assay [8], in [4] and in [5] was “inactive” each time. Besides, the Potency entry in assay [9] and in [3] was “inactive” throughout. In addition, the activity (max response) in assay [2] is 12.3% and -11.3%.
On to `CN(C)C(=O)Nc1ccc(Cl)c(Cl)c1`, for which the Potency entry in assay [1] and in assay [3] was “inactive” in each case. In assay [2], the activity (max response) was -2.09%.
With `CC(=O)Nc1ccc(OCC(O)CNC(C)C)cc1` (stereo unspecified), the Potency entry in assay [1] is “inactive”. In assay [2], the activity (max response) was 9.26%.
As to `CC1(C)O[C@@H]2C[C@H]3[C@@H]4C[C@H](F)C5=CC(=O)CC[C@]5(C)[C@H]4[C@@H](O)C[C@]3(C)[C@]2(C(=O)CO)O1`, the Potency entry in [1] is “inactive”. Also, the activity (max response) in assay [2] is 3.69%.
`CS(=O)(=O)OCCCCOS(C)(=O)=O`: the Potency result in [1] and in assay [3] was “inactive” each time. Also, the Potency in assay [10] and in [11] was 20.9 µM (active) throughout. The activity (max response) in [2] was 4.16%.
With `OCC(O)CS` (stereo unspecified), the Potency entry in assay [1] was “inactive”. In [2], the activity (max response) was 8.13%.
On the same counts, the results for `NCCO` are “inactive” and 7.88%.
On the same counts, the results for `Cc1c(C(C)C)c(=O)n(-c2ccccc2)n1C` are “inactive” and -5.23%.
`C[N+]12CCC(CC1)C(OC(=O)C(O)(c1ccccc1)c1ccccc1)C2` (stereo unspecified): the Potency result in [1] and in assay [3] was “inactive” throughout. The activity (max response) in assay [2] was -2.73%.
With `Cc1ccc(S(=O)(=O)NC(=O)NC2CCCC2)cc1`, the Potency entry in assay [1] and in assay [3] was “inactive” in each case. Also, the activity (max response) in assay [2] was 10.7%.
Turning to `COc1nccc(-c2c(-c3ccc(F)cc3)ncn2C2CCC(O)CC2)n1` (stereo unspecified), the Potency entry in assay [1], in [5] and in [3] was “inactive” throughout. Moreover, the Potency in [10] was 5.26 µM (active).
As for `CC(S)C(=O)NCC(=O)O` (stereo unspecified), the Potency entry in [1], in assay [7], in assay [8], in [4] and in assay [3] was “inactive” each time. Besides, the activity (max response) in [2] was 6.56% and -5.95%.
On to `COc1ccc(CCN2CCN(CCCc3ccccc3)CC2)cc1OC`, for which the Potency entry in [1], in assay [12], in [8], in assay [4], in [5] and in assay [9] was “inactive” throughout. For the same molecule, the Potency entry in assay [10], in assay [11] and in assay [3] was “inactive” each time. In addition, the activity (max response) in [2] was -13%.
Turning to `Cc1nc(N)nc(N)c1-c1ccc(Cl)c(Cl)c1`, the Potency entry in assay [1] was “inactive”. The Potency in [2] was 0.231 µM (active).
In the case of `N[C@@H](CSCCCO)C(=O)O`, the Potency entry in assay [1] is “inactive”. For the same molecule, in [2], the activity (max response) is 14.2%.
With `O=C(NCCO[N+](=O)[O-])c1cccnc1`, the Potency result in assay [1], in [6], in assay [4], in assay [5], in assay [9] and in [11] was “inactive” throughout. For the same molecule, the Potency entry in [3] is “inactive”. Further, in assay [2], the activity (max response) is 2.63% and 5.13%.
With `CN1CCC(N(Cc2cccs2)c2ccccc2)CC1`, the Potency entry in [1] and in assay [3] was “inactive” in each case. In [2], the activity (max response) is 6.02%.
Take `CN(C)CCCO[C@@H]1[C@H]2OC(C)(C)O[C@H]2O[C@@H]1C(O)CO` (stereo partly specified): the Potency entry in assay [1] and in assay [3] was “inactive” each time. For the same molecule, the activity (max response) in [2] is 7.54%.
On to `CCOc1cc(C(=O)Nc2ccc(Cl)c(-c3nc4ccccc4[nH]3)c2)cc(OCC)c1OCC`, for which the Potency entry in assay [1], in [8] and in assay [3] was “inactive” throughout.

The values above are taken from PubChem BioAssay (NCATS).
